Measurements published in article PMC5540273 (PLoS ONE, 2017).
Read-outs that look alike come from different tables or passages of the source.

Columns and labels:
[1] = tested on: ANKK1; conditions: concentration: 1 μM, replicates: in singlicate; n = 1
[2] = tested on: T1, ARK5; conditions: concentration: 1 μM, replicates: in singlicate; n = 1
T1 construct: gene NUAK1

[3] = tested on: T2, ASK1; conditions: concentration: 1 μM, replicates: in singlicate; n = 1
T2 construct: gene MAP3K5

[4] = tested on: T3, ASK2; conditions: concentration: 1 μM, replicates: in singlicate; n = 1
T3 construct: gene MAP3K6

[5] = tested on: AURKA; conditions: concentration: 1 μM, replicates: in singlicate; n = 1
[6] = tested on: AURKB; conditions: concentration: 1 μM, replicates: in singlicate; n = 1
[7] = tested on: AURKC; conditions: concentration: 1 μM, replicates: in singlicate; n = 1
[8] = tested on: AXL; conditions: concentration: 1 μM, replicates: in singlicate; n = 1
[9] = tested on: T4, BIKE; conditions: concentration: 1 μM, replicates: in singlicate; n = 1
T4 construct: gene BMP2K

[10] = tested on: BLK; conditions: concentration: 1 μM, replicates: in singlicate; n = 1
[11] = tested on: BMPR1A; conditions: concentration: 1 μM, replicates: in singlicate; n = 1
[12] = tested on: BMPR1B; conditions: concentration: 1 μM, replicates: in singlicate; n = 1
[13] = tested on: BMPR2; conditions: concentration: 1 μM, replicates: in singlicate; n = 1
[14] = tested on: BMX; conditions: concentration: 1 μM, replicates: in singlicate; n = 1
[15] = tested on: BRAF; conditions: concentration: 1 μM, replicates: in singlicate; n = 1
[16] = tested on: T5, BRK; conditions: concentration: 1 μM, replicates: in singlicate; n = 1
T5 construct: gene PTK6

[17] = tested on: BRSK1; conditions: concentration: 1 μM, replicates: in singlicate; n = 1
[18] = tested on: BRSK2; conditions: concentration: 1 μM, replicates: in singlicate; n = 1
[19] = tested on: BTK; conditions: n = 1
[20] = tested on: BUB1; conditions: concentration: 1 μM, replicates: in singlicate; n = 1
[21] = concentration: 1 μM, replicates: in singlicate
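Note: KINOMEscan kinase panel screen.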

Nc1ncnc2[nH]c(-c3ccccc3)nc12 [AH5015]
%Inh [1]: 14% | %Inh [2]: 0% | %Inh [3]: 5% | %Inh [4]: 20% | %Inh [5]: 100% | %Inh [6]: 24% | %Inh [7]: 14% | %Inh [8]: 0% | %Inh [9]: 24% | %Inh [10]: 10% | %Inh [11]: 0% | %Inh [12]: 0% | %Inh [13]: 0% | %Inh [14]: 20% | %Inh [15]: 6% | %Inh [16]: 16% | %Inh [17]: 1% | %Inh [18]: 0% | %Inh [19, 21]: 1% | %Inh [20]: 38%

O=C(Nc1n[nH]c2nc(-c3nccs3)c(Br)cc12)C1CCCC1 [SB-742609]
%Inh [1]: 0% | %Inh [2]: 0% | %Inh [3]: 0% | %Inh [4]: 13% | %Inh [5]: 0% | %Inh [6]: 13% | %Inh [7]: 11% | %Inh [8]: 0% | %Inh [9]: 0% | %Inh [10]: 31% | %Inh [11]: 0% | %Inh [12]: 0% | %Inh [13]: 13% | %Inh [14]: 0% | %Inh [15]: 12% | %Inh [16]: 26% | %Inh [17]: 93% | %Inh [18]: 85% | %Inh [19, 21]: 0% | %Inh [20]: 37%

Fc1cc(Cl)ccc1Nc1ccnc2cc(-c3ccc(CN4CCCCC4)o3)ccc12 [GW560116]
%Inh [1]: 0% | %Inh [2]: 0% | %Inh [3]: 0% | %Inh [4]: 0% | %Inh [5]: 95.7% | %Inh [6]: 0% | %Inh [7]: 0% | %Inh [8]: 0% | %Inh [9]: 0% | %Inh [10]: 55% | %Inh [11]: 0% | %Inh [12]: 0% | %Inh [13]: 0% | %Inh [14]: 0% | %Inh [15]: 0% | %Inh [16]: 14% | %Inh [17]: 2% | %Inh [18]: 0% | %Inh [19, 21]: 0% | %Inh [20]: 26%

NC(=O)c1nnc2ccccc2c1N
%Inh [1]: 34% | %Inh [2]: 0% | %Inh [3]: 20% | %Inh [4]: 40% | %Inh [5]: 0% | %Inh [6]: 32% | %Inh [7]: 40% | %Inh [8]: 19% | %Inh [9]: 51% | %Inh [10]: 0% | %Inh [11]: 7% | %Inh [12]: 10% | %Inh [13]: 36% | %Inh [14]: 90.1% | %Inh [15]: 23% | %Inh [16]: 9% | %Inh [17]: 22% | %Inh [18]: 0% | %Inh ([19]; 1 µM): 43% | %Inh [20]: 12%

CN(C)CCN(C)C(=O)c1cc(-c2ccncc2)c(-c2ccc(Cl)c(O)c2)o1.Cl.Cl [SB-710397]
%Inh [1]: 0% | %Inh [2]: 0% | %Inh [3]: 18% | %Inh [4]: 0% | %Inh [5]: 0% | %Inh [6]: 9% | %Inh [7]: 0% | %Inh [8]: 8% | %Inh [9]: 13% | %Inh [10]: 12% | %Inh [11]: 0% | %Inh [12]: 0% | %Inh [13]: 31% | %Inh [14]: 0% | %Inh [15]: 94.5% | %Inh [16]: 29% | %Inh [17]: 2% | %Inh [18]: 0% | %Inh [19, 21]: 10% | %Inh [20]: 95.2%

C[C@@H]1CCCCN1c1cc(-c2ccc3c(N)n[nH]c3c2)nc(N)n1 [GSK2258759]
%Inh [1]: 17% | %Inh [2]: 0% | %Inh [3]: 0% | %Inh [4]: 0% | %Inh [5]: 82% | %Inh [6]: 0% | %Inh [7]: 14% | %Inh [8]: 0% | %Inh [9]: 26% | %Inh [10]: 0% | %Inh [11]: 0% | %Inh [12]: 0% | %Inh [13]: 0% | %Inh [14]: 12% | %Inh [15]: 0% | %Inh [16]: 11% | %Inh [17]: 0% | %Inh [18]: 0% | %Inh [19, 21]: 0% | %Inh [20]: 0%

Cc1csc(-c2nc(Nc3ccncc3)c3ccccc3n2)n1 [GW869640]
%Inh [1]: 18% | %Inh [2]: 0% | %Inh [3]: 11% | %Inh [4]: 37% | %Inh [5]: 41% | %Inh [6]: 45% | %Inh [7]: 1% | %Inh [8]: 0% | %Inh [9]: 0% | %Inh [10]: 5% | %Inh [11]: 6% | %Inh [12]: 42% | %Inh [13]: 36% | %Inh [14]: 14% | %Inh [15]: 10% | %Inh [16]: 8% | %Inh [17]: 0% | %Inh [18]: 15% | %Inh [19, 21]: 0% | %Inh [20]: 72%

O=S(=O)(c1ccc(-c2ccnc3[nH]ccc23)cc1)N1CCCC1 [GSK846226]
%Inh [1]: 0% | %Inh [2]: 0% | %Inh [3]: 3% | %Inh [4]: 14% | %Inh [5]: 13% | %Inh [6]: 20% | %Inh [7]: 60% | %Inh [8]: 46% | %Inh [9]: 87% | %Inh [10]: 0% | %Inh [11]: 0% | %Inh [12]: 0% | %Inh [13]: 24% | %Inh [14]: 10% | %Inh [15]: 0% | %Inh [16]: 0% | %Inh [17]: 0% | %Inh [18]: 0% | %Inh [19, 21]: 0% | %Inh [20]: 0%

Cc1ccccc1-n1cnc2c(N)ncnc21 [SKF-97510]
%Inh [1]: 0% | %Inh [2]: 0% | %Inh [3]: 7% | %Inh [4]: 0% | %Inh [5]: 0% | %Inh [6]: 0% | %Inh [7]: 0% | %Inh [8]: 0% | %Inh [9]: 0% | %Inh [10]: 9% | %Inh [11]: 0% | %Inh [12]: 0% | %Inh [13]: 0% | %Inh [14]: 12% | %Inh [15]: 0% | %Inh [16]: 5% | %Inh [17]: 0% | %Inh [18]: 0% | %Inh [19, 21]: 0% | %Inh [20]: 0%

O=C(Nc1ccc2c(c1)OCO2)NC1CCN(c2ccnc(Nc3ccc(F)cc3)n2)C1 (centres unmarked) [GSK1379724]
%Inh [1]: 0% | %Inh [2]: 8% | %Inh [3]: 3% | %Inh [4]: 0% | %Inh [5]: 0% | %Inh [6]: 99.4% | %Inh [7]: 52% | %Inh [8]: 5% | %Inh [9]: 27% | %Inh [10]: 19% | %Inh [11]: 0% | %Inh [12]: 0% | %Inh [13]: 18% | %Inh [14]: 5% | %Inh [15]: 1% | %Inh [16]: 16% | %Inh [17]: 0% | %Inh [18]: 0% | %Inh [19, 21]: 0% | %Inh [20]: 24%
